Results reported in PubChem BioAssay (Tox21).
Inconclusive results are not listed. The source made the active and inactive calls. Unless noted, calls come from the whole dose curve; as a rule, active = well fitted curve in the direction sought with a large enough effect in the repeat runs; inconclusive = weak or mixed curves; inactive = no such curve, though single readings can be large; an effect the other way counts as inactive or inconclusive.

Tests used:
[1] = qHTS assay to identify small molecule agonists of the hypoxia (HIF-1) signaling pathway - cell viability counter screen (AID 1224844; calls by dose curve; note: nearly all actives have a fitted effect of over 50% in size)
Method in brief: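 CellTiter-Glo luminescence read-out, 30 min RT, taken in the same wells as the beta-lactamase HRE reporter assay; HRE-bla ME-180 cells, 0.5% dialyzed FBS, 17 hr compound treatment at 37C, 5% CO2.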

[2] = qHTS assay to identify small molecule agonists of H2AX (AID 1224845; active = well fitted activation curve with a large enough effect in the signal ratio in the repeat runs, not every such curve was filed as active; the % refers to the signal ratio)
Method in brief: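 Wild-type CHO-K1 cells plated overnight, then exposed 3 hr at 37C to compounds at 15 concentrations (0.76% DMSO). Lysed, then HTRF anti-pH2AX(S139)-cryptate/anti-H2AX-d2 detection after 24 hr at room temperature; emissions 665 and 620 nm.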

[3] = qHTS assay to identify small molecule agonists of H2AX - cell viability counter screen (AID 1224847; calls by dose curve; note: top concentration of the series differs between compounds; nearly all actives have a fitted effect of over 30% in size)
Method in brief: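 Compounds tested at 15 concentrations were incubated 3 hr at 37C with wild-type CHO-K1 cells; cellular ATP-based luminescence (CellTiter-Glo) indicated viability.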

[4] = qHTS RealTime-Glo MT Cell Viability Assay in HepG2 cells - 24 hour (AID 1224867); note: nearly all actives have a fitted effect of over 50% in size
Method in brief: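 qHTS, HepG2, 600 cells/well, RealTime-Glo (NanoLuc + prosubstrate) added with cells; 5 h preincubation; DMSO compound addition; 37 C; luminescence at 0/8/16/24/32/40 h.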

[5] = A CellTox Green Cytotoxicity Assay to monitor cytotoxicity in HEK293 cells - 0 hour (AID 1224869); note: nearly all actives have a fitted effect of over 50% in size
Method in brief: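 Read-out: fluorescence of a cell-impermeant cyanine dye staining DNA of dead cells, proportional to cytotoxicity. HEK293, 600 cells/well with reagent, compound (23 nL DMSO) added after 5 h; reads at 0, 8, 16, 24, 32, 40 h.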

[6] = qHTS RealTime-Glo MT Cell Viability Assay in HepG2 cells - 40 hour (AID 1224870); note: nearly all actives have a fitted effect of over 50% in size
Method in brief: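 HepG2 cells mixed with RealTime-Glo MT reagents (NanoLuc plus cell-permeant prosubstrate) were seeded at 600 cells/well, incubated 5 h at 37 C/5% CO2, then pinned with compounds in DMSO; nonlytic luminescence tracked viability during 40 h treatment.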

[7] = qHTS assay to identify small molecule agonists of the hypoxia (HIF-1) signaling pathway (AID 1224846; active = well fitted activation curve with a large enough effect in the signal ratio in the repeat runs, not every such curve was filed as active; the % refers to the signal ratio)
Method in brief: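 Beta-lactamase FRET read-out (CCF4-AM substrate) from ME-180 cells carrying an HRE-driven bla reporter, after 17 hrs compound exposure at 37C/5% CO2. Cells were seeded at 2,000 per well in 0.5% dialyzed FBS medium and preincubated 5 hrs.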

[8] = qHTS RealTime-Glo MT Cell Viability Assay in HEK293 cells - 32 hour (AID 1224868); note: nearly all actives have a fitted effect of over 50% in size; note: potency is the fitted concentration of half-maximal effect; for activity change, negative = cytotoxic: top concentration of the series differs between compounds
Method in brief: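 Assay medium contained NanoLuc luciferase plus cell-permeant prosubstrate, added with HEK293 cells at 600 cells/well. After 5 h at 37 C/5% CO2 compounds were added; plates stayed at 37 C for 40 h with serial luminescence reads.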

[9] = qHTS assay to identify small molecule antagonists of the estrogen related receptor (ERR) signaling pathway from Tox21 library (AID 1224848); note: nearly all actives have a fitted effect of over 50% in size; note: potency is the fitted concentration of half-maximal effect
Method in brief: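 Tox21 10K compounds in DMSO tested for ERR pathway antagonism in NTP's ERR cell line; 18 h, 37 C exposure; ONE-Glo luminescence.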

[10] = qHTS assay to identify small molecule agonists of the estrogen related receptor (ERR) signaling pathway from Tox21 library (AID 1224849; calls by dose curve; note: nearly all actives have a fitted effect of over 15% in size); conditions: ERR reporter cell line, ONE-Glo luciferase, 18 h; at 92.4 µM (top of the series) unless noted
Method in brief: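 Luminescence readout (ONE-Glo, 30 min RT) after 18 h compound exposure at 37 C of NTP-supplied ERR reporter cells; cells were plated 6 h before compound addition by pin tool.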
% is set by controls: 0 for no effect and ±100 for the full control effect.

CC(=O)Oc1cc(C(C)C)c(OCCN(C)C)cc1C
inactive: Potency [1] | Potency [2] | Potency [3] | Potency [4] | Potency [5] | Potency [6]

CCNCCO
inactive: Potency [1] | outcome [7] | Potency [3] | Potency [4] | Potency [8] | Potency [5] | Potency [6]

CN1CCN(c2c(F)cc3c(=O)c(C(=O)O)cn4c3c2SCC4)CC1
inactive: Potency [1] | outcome [7] | Potency [3] | Potency [4] | Potency [8] | Potency [5] | Potency [6]

CCCCCCCCOC(=O)CCCCCCCCC(=O)OCCCCCCCC
inactive: Potency [1] | outcome [7] | Potency [3] | Potency [9] | activity change, positive = activation [10] 3.45% | Potency [4] | Potency [5] | Potency [6]

O=c1oc2c(O)c(O)cc3c(=O)oc4c(O)c(O)cc1c4c23
inactive: activity change, negative = cytotoxicity [1] 0.799% [at 15.8 µM] | activation [7] -0.716% [at 15.8 µM] | activity change, negative = cytotoxicity [3] 0.906% [at 31.6 µM] | activity, negative = inhibition [9] 4.6% [at 19 µM] | activity change, positive = activation [10] 2.5% [at 19 µM] | activity change, negative = cytotoxicity [4] -9.61% [at 15.8 µM] | activity change, negative = cytotoxic [8] -21.3% [at 15.8 µM] | cytotoxicity [5] 10.4% [at 15.8 µM] | activity change, negative = cytotoxic [6] -12.4% [at 15.8 µM]

CCC1(C)NC(=O)NC1=O (configuration not stated)
inactive: Potency [1] | outcome [7] | Potency [3] | Potency [4] | Potency [8] | Potency [5] | Potency [6]

NNS(=O)(=O)c1ccc(Oc2ccc(S(=O)(=O)NN)cc2)cc1
inactive: Potency [1] | outcome [7] | Potency [3] | Potency [9] | activity change, positive = activation [10] -13.2% | Potency [4] | Potency [8] | Potency [5] | Potency [6]

CC1=NN(c2cc(Cl)c(S(=O)(=O)O)cc2Cl)C(=O)C1N=Nc1ccc(S(=O)(=O)O)cc1 (configuration not stated)
inactive: Potency [1] | outcome [7] | Potency [3] | Potency [4] | Potency [5] | Potency [6]

O=C1CCN(c2ccccc2)N1
active: Potency [9] 17.3 µM
inactive: Potency [1] | Potency [3] | activity change, positive = activation [10] -36.4% | Potency [4] | Potency [8] | Potency [5] | Potency [6]

CCOC(=O)C(Br)c1ccccc1 (configuration not stated)
inactive: Potency [1] | outcome [7] | Potency [3] | Potency [4] | Potency [8] | Potency [5] | Potency [6]

CCN(CC)CCOc1ccc(Cc2ccccc2)cc1
inactive: Potency [1] | outcome [7] | Potency [3] | Potency [4] | Potency [5] | Potency [6]

Oc1ccccc1C=NCc1ccccc1
inactive: Potency [1] | outcome [7] | Potency [3] | Potency [4] | Potency [8] | Potency [5] | Potency [6]

CCOC(=O)COc1ccc2c(c1)CC(NCC(O)c1cccc(Cl)c1)CC2 (configuration not stated)
inactive: Potency [1] | Potency [2] | activity change, positive = activation [10] -15.6% | Potency [4] | Potency [8] | Potency [5] | Potency [6]

CCN1CC(CCN2CCOCC2)C(c2ccccc2)(c2ccccc2)C1=O (configuration not stated)
inactive: Potency [1] | outcome [7] | Potency [3] | Potency [9] | activity change, positive = activation [10] -6.21% [at 42.5 µM] | Potency [4] | Potency [5] | Potency [6]

CCN[C@H]1CN(CCCOC)S(=O)(=O)c2sc(S(N)(=O)=O)cc21
inactive: Potency [1] | Potency [2] | Potency [3] | Potency [4] | Potency [5] | Potency [6]

Cc1ccc([N+](=O)[O-])c(N)c1
inactive: Potency [1] | outcome [7] | Potency [3] | Potency [9] | activity change, positive = activation [10] -10.6% | Potency [4] | Potency [8] | Potency [5] | Potency [6]

CC(C)C(=O)OC/C=C/c1ccccc1
inactive: Potency [1] | outcome [7] | Potency [3] | Potency [9] | activity change, positive = activation [10] 4.91% | Potency [4] | Potency [8] | Potency [5] | Potency [6]

NCCCN1CCN(CCCN)CC1
inactive: Potency [1] | outcome [7] | Potency [3] | Potency [4] | Potency [8] | Potency [5] | Potency [6]

CCOC(=O)C1CC(=O)C(=C(O)C2CC2)C(=O)C1 (configuration not stated)
inactive: Potency [1] | outcome [7] | Potency [3] | Potency [9] | activity change, positive = activation [10] 6.54% | Potency [4] | Potency [8] | Potency [5] | Potency [6]

CN(CCCN1c2ccccc2CCc2ccccc21)CC(=O)c1ccc(Cl)cc1
inactive: Potency [2] | outcome [7] | Potency [3] | Potency [4] | Potency [8] | Potency [5] | Potency [6]

O=C(CC(=O)C(F)(F)F)c1ccccc1
inactive: Potency [2] | Potency [3] | Potency [9] | activity change, positive = activation [10] -6.03% | Potency [4] | Potency [8] | Potency [5] | Potency [6]

C=CCCC=C
inactive: Potency [3] | Potency [9] | activity change, positive = activation [10] 2.68% | Potency [4] | Potency [8] | Potency [5] | Potency [6]

COc1ccc(Nc2ccc(OC)cc2)cc1
active: activity change, positive = activation [10] 38% | Potency [8] 25 µM
inactive: Potency [3] | Potency [9] | Potency [4] | Potency [5] | Potency [6]

O=C1Nc2ccc([N+](=O)[O-])cc2C1=O
inactive: Potency [1] | Potency [3] | Potency [4] | Potency [5] | Potency [6]

CC1=C2[C@H](/C=C(\C)C(=O)O)CC[C@@H](C)[C@H]2CC1
active: Potency [9] 56.5 µM
inactive: Potency [2] | outcome [7] | Potency [3] | activity change, positive = activation [10] -46% | Potency [4] | Potency [5] | Potency [6]

NC(=O)NS(=O)(=O)c1ccc(Cl)cc1
inactive: Potency [1] | Potency [3] | Potency [4] | Potency [5] | Potency [6]

O=C1C=CC(=O)O1
inactive: Potency [1] | Potency [3] | Potency [9] | activity change, positive = activation [10] 7.02% | Potency [4] | Potency [8] | Potency [5] | Potency [6]
